The source made the active and inactive calls. How the source made its calls: active means hit-call score of the fitted dose curve at least 0.9, where 1 is the maximum; inactive means score below 0.9.

Here are results for one molecule from PubChem BioAssay AID2284140 (EPA ToxCast).

The assay has as its target Tyrosine-protein kinase SYK (Homo sapiens) (UniProt P43405). In words: ERF_FR_ENZ_hSYK: Eurofins (ERF) Enzymatic Radiometric [Km ATP] KinaseProfiler LeadHunter Assay for human Syk Tyrosine Kinase. The method, then: ERF_FR_ENZ_hSYK is a biochemical, single-readout assay that uses extracted gene-proteins in a cell-free assay. Measurements were taken 0.5 hour after chemical dosing in a 96-well plate. See Syk Human TK Kinase Enzymatic LANCE Assay [Km ATP], Cerep.ERF_FR_ENZ_hSYK is an assay component calculated from the ERF_FR_ENZ_hSYK assay. It is designed to measure enzyme activity using a type of enzyme reporter as detected by fluorescence intensity with LANCE technology.Data from the assay component ERF_FR_ENZ_hSYK was analyzed at the assay endpoint, ERF_FR_ENZ_hSYK, in the positive analysis fitting direction relative to DMSO as the negative control and baseline of activity. Using a type of enzyme reporter, loss-of-signal activity can be used to understand changes in enzymatic activity as they relate to gene SYK. To generalize the intended target to other relatable targets, this assay endpoint is annotated to the kinase intended target family, where the subfamily is spleen tyrosine kinase.
Syk (h) is incubated with 50 mM Tris pH 7.5, 0.1 mM EGTA, 0.1 mM Na3VO4, 0.1% […], 0.1 mg/ mL poly(Glu, Tyr) 4:1, 10 mM MgAcetate and [gamma-33P]-ATP (specific activity and concentration as required). The reaction is initiated by the addition of the Mg/ATP mix. After incubation for 40 minutes at room temperature, the reaction is stopped by the addition of phosphoric acid to a concentration of 0.5%. […]
Consider `O=C(/C=C/c1ccc(O)cc1)CC(=O)/C=C/c1ccc(O)cc1`, for which the result was inactive.
